Experimental data: PubChem BioAssay AID924 (National Center for Advancing Translational Sciences (NCATS), 2007)
Among all 130,000 compounds or so, about 1,200 (0.92%) were called active. About 3% were inconclusive and are not listed. The entries come from a sample that favours actives as a whole. Values without a mark were called inactive. Calls come from the whole dose curve; as a rule, active = well fitted cell-killing curve with a large enough effect; inconclusive = small, poorly fitted or top-dose-only effect; inactive = no such curve, though single readings can be large or run the other way.

test: qHTS Screen for Compounds that Selectively Target Cancer Cells with p53 Mutations: Cytotoxicity of p53ts Cells at the Permissive Temperature; settings: H1299-p53A138V at 32C, ATP luminescence viability, 24 h; series mostly up to 46.1 µM; activity change, negative = cytotoxicity: at the top concentration; note: nearly all actives have a fitted effect of over 55% in size;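 for activity change, negative = cytotoxicity: 0% = DMSO and -100% = full killing by reference compound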
In short: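 Cells: H1299 p53ts (A138V), 600/well, pre-incubated 16–30 h at 37C. Cpd up to 46 uM, 24 h, 32C. Readout: ATPlite luminescence, 20 min RT. Normalization: DMSO vs tamoxifen 100 uM. AC50 by Hill equation.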
Potency is the fitted concentration of half-maximal effect.

Row | Compound | activity change, negative = cytotoxicity [%] | Potency
1 | COc1ccc(-n2ncc3c(N4CCc5ccccc54)ncnc32)cc1 | -11.5 | 
2 | Cc1nn2c(=O)cc(COC(=O)c3cccc(NC(=O)COc4ccccc4Cl)c3)nc2s1 |  | 10 µM (active)
3 | CCn1cc(C(=O)NCCc2ccccc2)c(=O)c2cc(S(=O)(=O)N3CCCCCC3)ccc21 | 15.6 | 
4 | COc1cc(OC)c(OC)cc1/C=C/c1nc2cc3ccccc3cc2c(=O)n1-c1ccc(F)c(Cl)c1 | 4.14 | 
5 | Cc1ccc(F)cc1NC(=O)c1cccc(N(C)C)c1 | -9.85 | 
6 | O=C(O)CSCc1nc2ccccc2s1 | -0.888 | 
7 | COc1ccc(CCNC(=O)c2cc(-c3ccc4c(c3)OCO4)on2)cc1OC | -7.31 | 
8 | COc1ccc(NC(=O)c2c(C)oc3c2CCCC3)cc1 | 0.617 | 
9 | O=C1Nc2c(Br)cc(Br)cc2C1(O)N1CCOCC1 (stereo unspecified) |  | 12.6 µM (active)
10 | Cc1[nH]c2ccccc2c1C(c1ccccc1)c1cccs1 (stereo unspecified) | 3.42 | 
11 | CCOc1ccccc1N(CC)C(=O)c1cc2ccc3cccnc3c2[nH]1 | 40.2 | 
12 | COc1ccc(-c2cc3ccc(OCc4nn[nH]n4)cc3oc2=O)cc1 |  | 10 µM (active)
13 | CCC(CC)c1nnc(NS(=O)(=O)Cc2ccccc2)s1 | 4.53 | 
14 | CCN(C(=O)Cn1c(=O)nc(-c2ccccc2)c2cc(Cl)ccc21)c1cccc(C)c1 | 13.2 | 
15 | CC(=O)Nc1ccc(NC(=O)c2cc3sccc3n2Cc2ccc(F)cc2)cc1 | -24.9 | 
16 | Cc1nn2c(=O)cc(COC(=O)c3ccccc3NC(=O)COc3ccccc3C)nc2s1 | -2.82 | 
17 | Cn1c(=O)c(C(=O)O)nn(-c2ccccc2)c1=O | -8.15 | 
18 | COc1cccc(N2CC(NC(=O)/C=C\c3ccccc3)CC2=O)c1 (stereo unspecified) | -6.84 | 
19 | O=C(Nc1cccnc1)c1ccc2c(c1)OCO2 | -11.3 | 
20 | c1ccc(-c2nc(NCc3ccco3)c3ccccc3n2)cc1 | 1.53 | 
21 | Cc1nc(-c2ccc(NC(=O)c3cccs3)cc2)cs1 |  | 1.26 µM (active)
22 | Cc1ccc(Cl)cc1NC(=O)Cc1ccc(-n2c(C)nc3cccnc32)cc1 | -1.95 | 
23 | CN(C)c1ccc(-c2nc(NCCN3CCOCC3)c3ccccc3n2)cc1 |  | 12.6 µM (active)
24 | Cc1ccc(-c2nc(S(=O)(=O)c3ccc(C)cc3)c(N3CCCCCC3)o2)cc1 | 8.12 | 
25 | Cc1cc(/C=N/n2cnnc2)c(C)n1-c1cccc(C(=O)O)c1 | -3.07 | 
26 | CCn1c(CN2CCC(C)CC2)nc2cc(NC(=O)c3ccccc3[N+](=O)[O-])ccc21 | 2.93 | 

Row | Compound | activity change, negative = cytotoxicity [%] | Potency
27 | CCCCS(=O)(=O)c1oc(-c2cccs2)nc1S(=O)(=O)c1ccccc1 |  | 17.8 µM (active)
28 | COC(=O)c1nc2ccccc2s1 | 3.09 | 
29 | COc1ccccc1CNC(=O)c1ccc(NC(=O)N2CC(C)Sc3ccccc32)cc1 (stereo unspecified) | -4.08 | 
30 | Cc1ccccc1N1CC(c2nc3ccccc3[nH]2)CC1=O (stereo unspecified) | 8.66 | 
31 | CCc1ccc(-c2nnn(Cc3nn[nH]n3)n2)cc1 | -29.7 | 
32 | Cc1c(CNC(C)c2ccccc2)c(C(=O)O)c(C)n1Cc1c(F)cccc1Cl (stereo unspecified) | 9.47 | 
33 | COc1ccc(NC(=O)NC(C)c2c(-n3cccc3)sc(C)c2C)cc1OC (stereo unspecified) | 21.5 | 
34 | CCOc1cc(C2c3c(-c4ccc(Br)cc4)n[nH]c3C(=O)N2c2ccc(Cl)cc2)ccc1O (stereo unspecified) | 14.7 | 
35 | O=C(Cn1nnc(-c2ccccc2)n1)NCc1ccccc1 | 0.275 | 
36 | COc1ccccc1NC(=O)C(=O)c1cc(C)n(-c2ccccc2F)c1C | 1.04 | 
37 | O=C(CCSCc1ccccc1F)N1CCN(c2ccc(Cl)cc2)CC1 | -8.82 | 
38 | O=C(Nc1cccc(NC(=O)c2ccc(Br)cc2)c1)c1ccccc1 | -4.77 | 
39 | Cc1c(Cl)cccc1NC(=O)c1noc2c1CCCC2 | -24.1 | 
40 | COC(=O)c1sc(NC(=O)c2ccc(OC)cc2OC)nc1C |  | 0.398 µM (active)
41 | Cc1ccsc1C(=O)OCC(=O)c1cc(C)n(CC2CCCO2)c1C (stereo unspecified) |  | 5.01 µM (active)
42 | Cn1c(=O)c(C(=O)Nc2ncccn2)c(O)c2ccccc21 |  | 12.6 µM (active)
43 | CCN(CC)S(=O)(=O)c1cc(C(=O)Nc2ccccn2)ccc1C |  | 10 µM (active)
44 | CCC1(C)CC(=O)c2c(ccc3oc(C(=O)Nc4ccc(C(C)=O)cc4)c(C)c23)O1 (stereo unspecified) | -8.14 | 
45 | CCOc1ccc(C(=O)Nc2ccncc2)cc1 | -20.1 | 
46 | Cc1cccc(-n2ncc3c(N4CCc5ccccc54)ncnc32)c1 | -4.6 | 
47 | CCCCn1c(=N)c(S(=O)(=O)c2ccccc2)cc2c(=O)n3cccc(C)c3nc21 | -0.99 | 
48 | CCc1cc2c(cc3c(=O)n(CC(=O)NCc4cccc(Cl)c4)nc(CC)n32)s1 | 9.64 | 
49 | CC(C)Sc1oc(-c2cccs2)nc1S(=O)(=O)c1ccc(Cl)cc1 | 7.99 | 
50 | O=C(Nc1ccc(NC(=O)c2cccs2)cn1)c1ccco1 |  | 6.31 µM (active)
51 | CCC(=O)NC(=Nc1nc2ccccc2s1)NC(=O)CC |  | 15.8 µM (active)
52 | Cc1ccc(C(=O)N2CCCCCC2)cc1Br | 4.16 | 

Row | Compound | activity change, negative = cytotoxicity [%] | Potency
53 | COc1ccc(CNC(=O)c2ccc3c(O)c(S(=O)(=O)c4ccccc4)c(=O)[nH]c3c2)cc1 | 4.43 | 
54 | CCOc1ccc(-c2nonc2NC(=O)c2oc3ccc(C)cc3c2C)cc1OCC | -3.06 | 
55 | CC(C)S(=O)(=O)c1oc(-c2ccc(F)cc2)nc1S(=O)(=O)c1ccc(F)cc1 |  | 5.01 µM (active)
56 | Cc1nc2nc(SCC(=O)NC3CCC(C)CC3)nn2c(C)c1Cc1ccccc1Cl (stereo unspecified) | 29.1 | 
57 | CC(C)c1ccc(NC(=O)C2CCN(c3nc(-c4ccc(C(C)C)cc4)no3)CC2)cc1 | -16 | 
58 | Cc1ccc(CSc2nc3cccnc3n2Cc2ccc(C(=O)NC3CC3)cc2)cc1 |  | 2.24 µM (active)
59 | COc1ccc(C2CC(=O)N(Cc3ccccc3C)c3c2c(C)nn3-c2nc(C)cc(C)n2)c(OC)c1 (stereo unspecified) | -0.383 | 
60 | Cc1ccc(S(=O)(=O)/N=C(/Nc2ccccn2)c2ccc(Cl)cc2)cc1 | -19.2 | 
61 | Cc1ccsc1C(=O)OCC(=O)c1cc2ccccc2o1 | -15.9 | 
62 | CCOc1ccc(NC(=O)Nc2cc(C)on2)cc1 | -22.8 | 
63 | CCC(=O)Oc1cccc(C(=O)Nc2ccc(-c3nnc(-c4ccco4)o3)cc2)c1 | -15.6 | 
64 | COC(=O)c1ccc2c(=O)n(CC3CCCO3)c(=S)[nH]c2c1 (stereo unspecified) | 6.83 | 
65 | CCc1ccccc1NC(=O)c1cccs1 | 10.4 | 
66 | Cn1c(=NC(=O)CSCC(=O)N2CCCCC2)sc2ccccc21 | -9.54 | 
67 | CCc1ccc2ncc3c(-c4ccc(C)cc4)nn(CC(=O)NCc4ccccc4)c3c2c1 | -5.08 | 
68 | CCc1ccc2oc(-c3ccc(N)cc3)nc2c1 |  | 7.94 µM (active)
69 | COc1cc(NC(=O)C2CCN(c3cnccn3)CC2)cc(OC)c1 | 4.51 | 
70 | COc1ccc(C(CCN(Cc2ccc(OC)c(OC)c2)C(=O)CCl)c2ccccc2)cc1 (stereo unspecified) |  | 5.01 µM (active)
71 | Cc1ccc2cc3cc(C(=O)N4CCCCCC4)oc3nc2c1 |  | 10 µM (active)
72 | COc1ccccc1CNC(=O)C(=O)NCC(c1cccs1)S(=O)(=O)c1cccs1 (stereo unspecified) | -2.8 | 
73 | CCOc1ccc(N(Cc2ccccc2)C(=O)c2nc(SCC)ncc2Cl)cc1 | 4.15 | 
74 | O=C(CN1C(=O)c2cccnc2Oc2ccc(Cl)cc21)NCCc1ccccc1 | -3.47 | 
75 | COc1ccc(C)cc1N(C)C(=O)c1c(C)oc2ncnc(N3CCOCC3)c12 | 4.57 | 
76 | CN1C(=O)c2ccccc2Sc2ccc(NC(=O)Cc3ccc(Cl)cc3)cc21 | 32.9 | 
77 | Fc1ccc2nc(N3CCCCC3)sc2c1 | -9.36 | 
78 | O=C(CCc1ccccc1)Nc1cccc(-c2nnc(-c3ccco3)o2)c1 | 7.35 | 

Row | Compound | activity change, negative = cytotoxicity [%] | Potency
79 | Cc1ccc(C(=O)Nc2ccc3[nH]c(=O)c(=O)[nH]c3c2)cc1 | -3.12 | 
80 | O=C(Nc1cccnc1)c1noc2c1CCCCC2 |  | 12.6 µM (active)
81 | CCc1ccc(NC(=O)CN2C(=O)C(c3ccccc3)=NC23CCCCCC3)cc1 | 12.1 | 
82 | Cc1cc(C)c(NC(=O)CCc2c(C)nc3c(c(C)nn3C(C)(C)C)c2C)c(C)c1 | 7.76 | 
83 | C/C(=C\C(=O)c1cccnc1)Nc1ccc(C)c(C)c1 | -22.1 | 
84 | Cc1ccccc1NC(=O)c1ccccc1 | -3.24 | 
85 | CCOc1ccccc1C(=O)NCC(c1ccc(N(C)C)cc1)N1CCCC1 (stereo unspecified) | -11.6 | 
86 | COc1ccc(OCC(=O)Nc2cccc(C(=O)OCc3cc(=O)n4nc(C)sc4n3)c2)cc1 | -8.09 | 
87 | O=C(Nc1cc(C(F)(F)F)ccc1Cl)c1nc2ccccc2nc1N1CCCCC1 | -6.02 | 
88 | COc1ccc2nc(Nc3nc4cc5c(cc4s3)OCCO5)sc2c1 | -17.9 | 
89 | O=C(CCc1cn(Cc2ccc(F)cc2)c2ccccc12)NC1CCCCC1 | 1.41 | 
90 | Cn1c(=NC(=O)CSCC(=O)N2CCOCC2)sc2ccccc21 | -3.86 | 
91 | Cc1ccc(-c2cnc(NCc3ccc(C(C)C)cc3)n2C)cc1 | -10.2 | 
92 | Cc1nnc(NC(=O)CSc2nc3c([nH]c4ccccc43)c(=O)n2-c2cccc(Cl)c2)s1 | -0.819 | 
93 | CCN(CC)S(=O)(=O)c1cccc(C(=O)Nc2ccccc2)c1 | -19.7 | 
94 | CCc1ccc(CNC(=O)c2cc3cc4ccc(OC)cc4nc3o2)cc1 | 3.47 | 
95 | COc1ccc(NC(=O)c2sc3nc[nH]c(=O)c3c2C)cc1 | 2.8 | 
96 | COc1ccccc1CN1CCC(CNC(=O)c2cnn(-c3ccccc3Cl)c2C2CCN(C(=O)OC(C)(C)C)CC2)CC1 | 1.28 | 
97 | CC1(C)CC(=O)c2cc(OCC(=O)NCC3CCCO3)ccc2O1 (stereo unspecified) | -7.04 | 
98 | Cc1csc(-c2nc3ccccc3n2C)n1 |  | 15.8 µM (active)
99 | Cc1ccc2nc(COc3cccc(NC(=O)Nc4ccc(C)c(Cl)c4)c3)cc(=O)n2c1 | 13.2 | 
100 | Cc1cccc(N2CCN(C(=O)CCn3c(=O)c4cccn4c4cccnc43)CC2C)c1 (stereo unspecified) | 3.1 | 
101 | COc1ccc(-c2onc(C)c2C)cc1S(=O)(=O)NCC1CCN(Cc2cccc(F)c2)CC1 | 8.75 | 
